The structures appear in SMILES notation. Inconclusive results are not listed. Activity calls are given as the source filed them. The call rests on the fitted dose curve; in most records, active means well fitted activation curve with a large enough effect; inconclusive means small, poorly fitted or top-dose-only effect; inactive means flat fitted curve, though single readings scatter.
Potency means the concentration at half of the fitted maximal effect.

Relaxin receptor 2 (Homo sapiens), sequence (Q8WXD0 whole entry, looked up): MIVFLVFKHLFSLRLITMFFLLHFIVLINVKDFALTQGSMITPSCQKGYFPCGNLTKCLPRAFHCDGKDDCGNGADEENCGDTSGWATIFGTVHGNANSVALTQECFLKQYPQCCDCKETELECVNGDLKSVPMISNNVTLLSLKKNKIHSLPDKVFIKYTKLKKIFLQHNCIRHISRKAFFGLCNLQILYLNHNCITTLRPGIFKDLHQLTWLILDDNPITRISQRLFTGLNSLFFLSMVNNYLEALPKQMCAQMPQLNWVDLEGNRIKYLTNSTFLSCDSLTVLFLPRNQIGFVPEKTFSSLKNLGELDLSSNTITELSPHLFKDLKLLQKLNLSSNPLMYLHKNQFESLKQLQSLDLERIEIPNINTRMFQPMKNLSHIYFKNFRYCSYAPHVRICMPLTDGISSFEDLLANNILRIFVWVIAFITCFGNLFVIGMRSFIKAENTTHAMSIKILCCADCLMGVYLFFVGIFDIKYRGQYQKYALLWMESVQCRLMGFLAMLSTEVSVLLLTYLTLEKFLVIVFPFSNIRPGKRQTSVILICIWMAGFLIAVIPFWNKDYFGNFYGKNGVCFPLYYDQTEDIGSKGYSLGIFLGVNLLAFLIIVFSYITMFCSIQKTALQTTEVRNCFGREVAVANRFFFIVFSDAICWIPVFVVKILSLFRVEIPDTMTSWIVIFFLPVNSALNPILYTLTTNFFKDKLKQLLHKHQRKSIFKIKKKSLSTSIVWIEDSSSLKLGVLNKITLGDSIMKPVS

This assay concerns the target Relaxin receptor 2 (Homo sapiens) (UniProt Q8WXD0). Kind of assay: qHTS Assay for Agonists of the Relaxin Receptor RXFP1: RXFP2 Hit Validation. Further: nearly all actives have a fitted effect of over 65% in size. As to conditions: HEK293 RXFP2 cAMP TR-FRET, 30 min; series mostly up to 115 µM; activation: at the top concentration. In a few lines: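 TR-FRET cAMP read-out in lysed HEK293 RXFP2 cells, normalized to buffer (basal) and 29 nM porcine relaxin (100%). Compounds 30 min, 37C, with Ro 20174 present. EC50 via standard Hill equation.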
(In general: Quantitative high-throughput screening tests each substance at several concentrations.)
Consider `O=C(NC1CCCCCC1)c1cc2c(=O)n3ccccc3nc2s1`, for which the Potency was 38.9 µM (active).
As for `CCCC(=O)Nc1ncnc2c1ncn2[C@@H]1O[C@@H]2COP(=O)(O)O[C@H]2[C@H]1OC(=O)CCC`, the Potency is 1.38 µM (active).
Turning to `O=C(O)c1ccc(N2C(=O)c3cccc4c(C(=O)O)ccc(c34)C2=O)cc1`, the Potency was 47.3 µM (active).
With `Cc1cccn2c(=O)c(/C=C3\SC(=S)NC3=O)c(NCCCN3CCOCC3)nc12`, the Potency is 4.35 µM (active).
As for `Cc1ccc(CN(C)C(=O)c2ccc3c(c2)NC(=O)CS3)o1`, the “activation” value was -25.2% (inactive).
For the compound `Cc1cccc2cc(C#N)c(SCC(=O)NCc3cccs3)nc12`, the Potency is 19.4 µM (active).
On to `Cc1cc(C)c(C(=O)CSc2n[nH]c(=O)n2C2CC2)cc1C`, for which the “activation” value is -0.257% (inactive).
As for `CC(=O)c1sc(NC(=O)C(C)C)nc1C`, the Potency is 15.4 µM (active).
As for `O=[N+]([O-])c1cc2c(c(CSc3nnc4ccccn34)c1)OCOC2`, the Potency is 11 µM (active).
As for `COc1ccc(CC(=O)N/N=C/c2cccnc2)cc1OC`, the “activation” value was -3.6% (inactive).
On to `CCc1cc2cc3c(cc2nc1SCC(=O)Nc1nccs1)OCO3`, for which the Potency is 21.8 µM (active).
Consider `Cc1cc(C)nc(/N=C(\N)Nc2ccc(S(=O)(=O)Nc3nccc(C)n3)cc2)n1`, for which the Potency is 34.6 µM (active).
Consider `COc1ccc(S(=O)(=O)N2CCOCC2)cc1NC(=O)CSc1nnc2ccccn12`, for which the Potency was 6.15 µM (active).
In the case of `Nc1cc2ccncc2c2ccccc12`, the “activation” value was 4.43% (inactive).
`O=C(Nc1ccccc1C(=O)Nc1ccccc1C(=O)NCc1ccco1)c1ccco1`: the Potency entry is “inactive”.
Regarding `CN1C(=O)c2ccc(C(=O)Nc3ccc(Br)cn3)cc2C1=O`, the Potency was 21.8 µM (active).
`O=C(Nc1ccccc1C(=O)Nc1ccccc1)c1ccco1`: the “activation” value is -8.2% [at 125 µM] (inactive).
For the compound `NS(=O)(=O)c1ccc(CCNC(=O)C2CCN(c3ncnc4c3nc3n4CCCCC3)CC2)cc1`, the Potency is 38.9 µM (active).
Same read-out and setting: for `CCCN(CCC)S(=O)(=O)c1cc(CN2C(=O)c3cccnc3C2=O)ccc1OC` the value was 24.5 µM (active).
Same read-out and setting: for `C=C[C@@]1(C)CC(=O)[C@]2(O)[C@@]3(C)[C@@H](O)CCC(C)(C)[C@@H]3[C@H](O)[C@H](OC(C)=O)[C@@]2(C)O1` the value was 0.0488 µM (active).
Take `O=C(Nc1ccccc1C(=O)N1CCNCC1)c1ccco1`: the “activation” value is -3.31% [at 125 µM] (inactive).
On the same count and under the same terms, for `CCN(CC)C(=O)c1cc(Cl)ccc1NC(=O)c1ccco1` the value was -3.03% [at 125 µM] (inactive).
`CCN(CC)S(=O)(=O)c1ccc(C(=O)NCCN2C(=O)S/C(=C\c3cccnc3)C2=O)cc1`: the Potency was 13.8 µM (active).
On to `O=C(O)CNC(=O)c1ccccc1NC(=O)c1ccco1`, for which the “activation” value is 8.14% [at 125 µM] (inactive).
Regarding `CC1CCCCN1C(=O)c1ccccc1NC(=O)c1ccco1` (stereo unspecified), the “activation” value is 3.11% [at 125 µM] (inactive).
As for `O=C(O)c1cccc(CSc2nnc(Cc3ccccc3)o2)c1`, the “activation” value was 3.94% [at 44.7 µM] (inactive).
Turning to `Cc1ccc(NC(=O)CCc2nnc3ccc(N4CCN(C)CC4)nn23)cc1F`, the Potency is 38.9 µM (active).
`Cc1cc(Br)c2nc3c(c(C(=O)O)c2c1)CCCCC3`: the Potency was 1.94 µM (active).
Consider `CC[n+]1ccc(/C=C/c2ccc(N(C)C)cc2)c2ccccc21`, for which the “activation” value was -21.1% (inactive).
For the compound `Cc1ccc2cc(CN(C(=O)c3cccs3)c3ccccc3)c(=O)[nH]c2c1`, the “activation” value was 5.18% (inactive).
Turning to `CCNc1nc(NCC)nc(N(C)/N=C/c2ccco2)n1`, the “activation” value is 7.92% (inactive).

The values are drawn from PubChem BioAssay AID489043 (National Center for Advancing Translational Sciences (NCATS), 2010).
